In paper PMC5540273 (PLoS ONE, 2017):

test system: DDR2; conditions: concentration: 1 μM, replicates: in singlicate; n = 1
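Further: KINOMEscan kinase panel screen.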

SMILES	%Inh [%]
Cl.Cn1ccc(-c2cccc(Nc3ccnc4cc(-c5nccs5)ccc34)c2)n1 [GW525701]	33
Nc1nc(-c2ccccn2)c(-c2ccnc3ccccc23)s1 [GW548057]	33
CC(C)N1CCC(n2cnc(-c3ccc(F)cc3)c2-c2ccnc(N)n2)CC1 [SB-223132]	38
Fc1cccc(COc2ccc(Nc3ncnc4cc[nH]c34)cc2Cl)c1	0
Cc1cc(N2CCC(NS(=O)(=O)c3ccc(F)cc3)CC2)nc(Nc2cccc(C#N)c2)n1.O=C(O)C(F)(F)F [GSK1653537]	7
C[C@H]1CC[C@@H](C(=O)Nc2ccccc2)CN1c1cc(-c2ccc3c(N)n[nH]c3c2)nc(N)n1 [GSK2283293]	5
CC(C)(C)c1ccc(-n2cnc3c(N)ncnc32)cc1 [SKF-97263]	13
Cc1ccc(NC(=O)c2cccc(C#N)c2)cc1-c1ccc(C(=O)Nc2ccncc2)cc1 [GSK1398463]	82
Fc1cccc(COc2ccc(Nc3ncnc4nn5ccccc5c34)cc2Cl)c1 [GW689066]	37
Cn1ccc2ncnc(Oc3ccc(NC(=O)Nc4cccnc4)c(Cl)c3)c21	90.7
COc1ccc(NC(=O)c2ccc(-c3cc(-c4nnc(C)o4)ccc3C)cc2)cc1 [GW595885]	9
CS(=O)(=O)CCNCc1ccc(-c2ccc3ncnc(Nc4ccc(OCc5ccccc5)c(Cl)c4)c3c2)o1.Cl [GW574783]	39
CSc1ccc(NC2=C(c3ccccc3Cl)C(=O)NC2=O)cc1 [SB-342411]	0
CCn1c(-c2ccncc2)nc2cnccc21 [SB-735216]	7
Cn1cc(-c2ccc3c(c2)CCN3C(=O)Cc2cccc(C(F)(F)F)c2)c2c(N)ncnc21 [GSK2606414]	74
CNc1nccc(-c2c(-c3ccc(F)cc3)ncn2CCCN2CCOCC2)n1 [SB-222516]	0
CN1CCC(n2cnc(-c3ccc(F)cc3)c2-c2ccnc(NC3CCNCC3)n2)CC1 [SB-229482]	0
Clc1cc(Nc2ncnc3cc[nH]c23)ccc1OCc1ccccn1	0

SMILES	%Inh [%]
COc1cc2ncnc(Nc3ccc(OCc4ccccc4Br)c(Cl)c3)c2cc1OC.Cl [GI261590]	18
Cc1ccc(C)c(NC(=O)NCCNc2ccnc(Nc3ccc(F)cc3)n2)c1 [GSK1379878]	15
Cl.O=S(=O)(c1cccc(F)c1)c1ccc(Nc2ncnc3cc(Br)sc23)cc1Cl [GSK306886]	0
CCc1nc(-c2cccc(C)c2)c(-c2ccnc(NC(=O)c3ccccc3)c2)s1	1
FC(F)(F)c1ccc(-c2nn3ncccc3c2-c2ccnc(Nc3cccc(C(F)(F)F)c3)n2)cc1 [GW828205]	25
Cl.c1ccc(Cn2ccc3cc(Nc4ncnc5ccccc45)ccc32)cc1 [GW275568]	16
C[C@@H]1CCN(C(=O)CO)C[C@@H]1N(C)c1ncnc2[nH]ccc12	0
O=C(NCCCN1CCCC1=O)c1cnc(NCc2cc(Cl)ccc2Cl)nc1NC1CCNCC1	0
CSc1nn2c(=O)cc(N3CCOCC3)nc2n1Cc1cccc(Cl)c1Cl [GSK2347225]	0
COc1ccc(Nc2nccc(N3CCC(NC(=O)c4cccc(NC(C)=O)c4)C3)n2)cc1 (stereo not drawn) [GSK1379732]	41
Fc1cccc(COc2ccc(Nc3ncnc4sc(-c5ccc[nH]5)cc34)cc2Cl)c1 [GW707818]	21
O=C(Nc1ccccc1)Nc1ccc(Oc2ccc3nccn3n2)cc1	100
CN1c2ccc(-c3ccc(C(=O)NCCO)cc3)cc2-c2[nH]ncc2S1(=O)=O	0
FC(F)(F)c1ccc(-c2cc(-c3c[nH]nc3-c3ccccn3)ccn2)cc1 [GW599550]	17
Nc1nccc2scc(-c3ccc4c(c3)CCN4C(=O)Cc3cc(F)ccc3F)c12 [GSK2587663]	1
Cn1ccc2ncnc(Nc3ccc(Oc4cccc(Cl)c4)c(Cl)c3)c21	4
CS(=O)(=O)CCNCc1nc(-c2ccc3ncnc(Nc4ccc(OCc5cccc(F)c5)c(Cl)c4)c3c2)cs1.Cl [GW583340]	20
CCCc1ccc(S(=O)(=O)NC2CCN(c3ccnc(Nc4ccc(OC)cc4)n3)C2)cc1 (stereo not drawn) [GSK1379737]	34

test system: T1, DLK; conditions: concentration: 1 μM, replicates: in singlicate; n = 1
T1 construct: gene MAP3K12

SMILES	%Inh [%]
Cl.Cn1ccc(-c2cccc(Nc3ccnc4cc(-c5nccs5)ccc34)c2)n1 [GW525701]	37
Nc1nc(-c2ccccn2)c(-c2ccnc3ccccc23)s1 [GW548057]	45
CC(C)N1CCC(n2cnc(-c3ccc(F)cc3)c2-c2ccnc(N)n2)CC1 [SB-223132]	0
Fc1cccc(COc2ccc(Nc3ncnc4cc[nH]c34)cc2Cl)c1	0
Cc1cc(N2CCC(NS(=O)(=O)c3ccc(F)cc3)CC2)nc(Nc2cccc(C#N)c2)n1.O=C(O)C(F)(F)F [GSK1653537]	47
C[C@H]1CC[C@@H](C(=O)Nc2ccccc2)CN1c1cc(-c2ccc3c(N)n[nH]c3c2)nc(N)n1 [GSK2283293]	25
CC(C)(C)c1ccc(-n2cnc3c(N)ncnc32)cc1 [SKF-97263]	0
Cc1ccc(NC(=O)c2cccc(C#N)c2)cc1-c1ccc(C(=O)Nc2ccncc2)cc1 [GSK1398463]	0
Fc1cccc(COc2ccc(Nc3ncnc4nn5ccccc5c34)cc2Cl)c1 [GW689066]	52
Cn1ccc2ncnc(Oc3ccc(NC(=O)Nc4cccnc4)c(Cl)c3)c21	0
COc1ccc(NC(=O)c2ccc(-c3cc(-c4nnc(C)o4)ccc3C)cc2)cc1 [GW595885]	18
CS(=O)(=O)CCNCc1ccc(-c2ccc3ncnc(Nc4ccc(OCc5ccccc5)c(Cl)c4)c3c2)o1.Cl [GW574783]	25
CSc1ccc(NC2=C(c3ccccc3Cl)C(=O)NC2=O)cc1 [SB-342411]	0
CCn1c(-c2ccncc2)nc2cnccc21 [SB-735216]	0
Cn1cc(-c2ccc3c(c2)CCN3C(=O)Cc2cccc(C(F)(F)F)c2)c2c(N)ncnc21 [GSK2606414]	23
CNc1nccc(-c2c(-c3ccc(F)cc3)ncn2CCCN2CCOCC2)n1 [SB-222516]	1
CN1CCC(n2cnc(-c3ccc(F)cc3)c2-c2ccnc(NC3CCNCC3)n2)CC1 [SB-229482]	0
Clc1cc(Nc2ncnc3cc[nH]c23)ccc1OCc1ccccn1	40

SMILES	%Inh [%]
COc1cc2ncnc(Nc3ccc(OCc4ccccc4Br)c(Cl)c3)c2cc1OC.Cl [GI261590]	3
Cc1ccc(C)c(NC(=O)NCCNc2ccnc(Nc3ccc(F)cc3)n2)c1 [GSK1379878]	38
Cl.O=S(=O)(c1cccc(F)c1)c1ccc(Nc2ncnc3cc(Br)sc23)cc1Cl [GSK306886]	0
CCc1nc(-c2cccc(C)c2)c(-c2ccnc(NC(=O)c3ccccc3)c2)s1	6
FC(F)(F)c1ccc(-c2nn3ncccc3c2-c2ccnc(Nc3cccc(C(F)(F)F)c3)n2)cc1 [GW828205]	7
Cl.c1ccc(Cn2ccc3cc(Nc4ncnc5ccccc45)ccc32)cc1 [GW275568]	6
C[C@@H]1CCN(C(=O)CO)C[C@@H]1N(C)c1ncnc2[nH]ccc12	0
O=C(NCCCN1CCCC1=O)c1cnc(NCc2cc(Cl)ccc2Cl)nc1NC1CCNCC1	0
CSc1nn2c(=O)cc(N3CCOCC3)nc2n1Cc1cccc(Cl)c1Cl [GSK2347225]	100
COc1ccc(Nc2nccc(N3CCC(NC(=O)c4cccc(NC(C)=O)c4)C3)n2)cc1 (stereo not drawn) [GSK1379732]	33
Fc1cccc(COc2ccc(Nc3ncnc4sc(-c5ccc[nH]5)cc34)cc2Cl)c1 [GW707818]	40
O=C(Nc1ccccc1)Nc1ccc(Oc2ccc3nccn3n2)cc1	18
CN1c2ccc(-c3ccc(C(=O)NCCO)cc3)cc2-c2[nH]ncc2S1(=O)=O	29
FC(F)(F)c1ccc(-c2cc(-c3c[nH]nc3-c3ccccn3)ccn2)cc1 [GW599550]	41
Nc1nccc2scc(-c3ccc4c(c3)CCN4C(=O)Cc3cc(F)ccc3F)c12 [GSK2587663]	21
Cn1ccc2ncnc(Nc3ccc(Oc4cccc(Cl)c4)c(Cl)c3)c21	0
CS(=O)(=O)CCNCc1nc(-c2ccc3ncnc(Nc4ccc(OCc5cccc(F)c5)c(Cl)c4)c3c2)cs1.Cl [GW583340]	2
CCCc1ccc(S(=O)(=O)NC2CCN(c3ccnc(Nc4ccc(OC)cc4)n3)C2)cc1 (stereo not drawn) [GSK1379737]	28
